Assays:
Experiment in all cases: log2 ratio of Biotin-Ahx-Ub-VS probe labelling (fragment/DMSO); higher = less target engagement (more negative = stronger competition), active = hit call of the paper (q ≤ 0.05, log2 ratio ≤ -1)
Conditions in all cases: compound concentration: 200 uM; treatment time: 3 h
USP16 = USP16 (UniProt Q9Y5T5)
Method in brief: (§1)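 Global-median-normalised Spectronaut label-free quantities were compared by unpaired t-test, and values are average log2 ratios of fragment over vehicle. Only proteins with ≥2 unique peptides were used. HEK293T lysate (495 µg per sample) was treated in triplicate with fragment at 200 µM or vehicle for 3 h and then with Biotin-Ahx-Ub-VS at 0.5 µM final for 1 h. Labelled DUBs were then NeutrAvidin-enriched, digested with LysC and trypsin, and run by diaPASEF LC-MS/MS.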

USP19 = biological target: T1, USP19 (UniProt O94966)
T1 sequence (whole entry): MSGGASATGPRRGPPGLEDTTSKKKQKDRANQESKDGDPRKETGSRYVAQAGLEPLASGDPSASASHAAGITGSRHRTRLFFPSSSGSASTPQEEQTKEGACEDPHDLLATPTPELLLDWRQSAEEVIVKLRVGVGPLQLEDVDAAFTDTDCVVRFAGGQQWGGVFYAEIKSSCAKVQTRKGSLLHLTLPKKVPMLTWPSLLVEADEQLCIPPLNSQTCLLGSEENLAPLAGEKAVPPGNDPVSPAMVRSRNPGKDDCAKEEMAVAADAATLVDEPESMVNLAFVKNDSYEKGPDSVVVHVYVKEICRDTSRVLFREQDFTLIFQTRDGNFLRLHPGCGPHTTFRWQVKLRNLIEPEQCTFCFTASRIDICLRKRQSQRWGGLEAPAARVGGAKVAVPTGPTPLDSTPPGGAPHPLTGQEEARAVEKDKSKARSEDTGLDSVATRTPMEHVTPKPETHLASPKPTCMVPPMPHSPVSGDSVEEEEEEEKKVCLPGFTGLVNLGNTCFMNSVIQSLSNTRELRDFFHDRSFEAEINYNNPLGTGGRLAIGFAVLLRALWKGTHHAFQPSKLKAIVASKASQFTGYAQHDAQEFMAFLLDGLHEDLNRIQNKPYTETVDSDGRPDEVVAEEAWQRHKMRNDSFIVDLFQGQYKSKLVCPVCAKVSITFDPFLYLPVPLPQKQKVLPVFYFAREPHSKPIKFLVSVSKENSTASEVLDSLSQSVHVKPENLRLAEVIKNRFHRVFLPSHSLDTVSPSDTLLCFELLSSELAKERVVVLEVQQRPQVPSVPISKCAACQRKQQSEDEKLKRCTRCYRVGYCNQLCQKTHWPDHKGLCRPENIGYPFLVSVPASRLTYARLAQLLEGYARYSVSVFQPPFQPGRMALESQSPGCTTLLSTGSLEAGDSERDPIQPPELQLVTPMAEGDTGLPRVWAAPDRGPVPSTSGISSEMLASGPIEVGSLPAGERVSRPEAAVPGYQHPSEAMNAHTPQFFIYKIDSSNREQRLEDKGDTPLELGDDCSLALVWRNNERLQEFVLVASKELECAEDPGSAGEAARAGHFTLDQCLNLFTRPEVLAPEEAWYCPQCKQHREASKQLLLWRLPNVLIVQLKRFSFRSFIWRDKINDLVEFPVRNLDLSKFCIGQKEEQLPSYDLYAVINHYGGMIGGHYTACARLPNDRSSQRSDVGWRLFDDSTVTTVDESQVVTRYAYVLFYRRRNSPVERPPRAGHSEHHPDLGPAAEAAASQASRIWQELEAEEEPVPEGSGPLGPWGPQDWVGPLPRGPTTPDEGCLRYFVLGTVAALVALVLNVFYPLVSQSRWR
Method in brief: as §1

USP24 = USP24 (UniProt Q9UPU5)
Method in brief: as §1

USP25 = biological target: T2, USP25 (UniProt Q9UHP3)
T2 sequence (whole entry): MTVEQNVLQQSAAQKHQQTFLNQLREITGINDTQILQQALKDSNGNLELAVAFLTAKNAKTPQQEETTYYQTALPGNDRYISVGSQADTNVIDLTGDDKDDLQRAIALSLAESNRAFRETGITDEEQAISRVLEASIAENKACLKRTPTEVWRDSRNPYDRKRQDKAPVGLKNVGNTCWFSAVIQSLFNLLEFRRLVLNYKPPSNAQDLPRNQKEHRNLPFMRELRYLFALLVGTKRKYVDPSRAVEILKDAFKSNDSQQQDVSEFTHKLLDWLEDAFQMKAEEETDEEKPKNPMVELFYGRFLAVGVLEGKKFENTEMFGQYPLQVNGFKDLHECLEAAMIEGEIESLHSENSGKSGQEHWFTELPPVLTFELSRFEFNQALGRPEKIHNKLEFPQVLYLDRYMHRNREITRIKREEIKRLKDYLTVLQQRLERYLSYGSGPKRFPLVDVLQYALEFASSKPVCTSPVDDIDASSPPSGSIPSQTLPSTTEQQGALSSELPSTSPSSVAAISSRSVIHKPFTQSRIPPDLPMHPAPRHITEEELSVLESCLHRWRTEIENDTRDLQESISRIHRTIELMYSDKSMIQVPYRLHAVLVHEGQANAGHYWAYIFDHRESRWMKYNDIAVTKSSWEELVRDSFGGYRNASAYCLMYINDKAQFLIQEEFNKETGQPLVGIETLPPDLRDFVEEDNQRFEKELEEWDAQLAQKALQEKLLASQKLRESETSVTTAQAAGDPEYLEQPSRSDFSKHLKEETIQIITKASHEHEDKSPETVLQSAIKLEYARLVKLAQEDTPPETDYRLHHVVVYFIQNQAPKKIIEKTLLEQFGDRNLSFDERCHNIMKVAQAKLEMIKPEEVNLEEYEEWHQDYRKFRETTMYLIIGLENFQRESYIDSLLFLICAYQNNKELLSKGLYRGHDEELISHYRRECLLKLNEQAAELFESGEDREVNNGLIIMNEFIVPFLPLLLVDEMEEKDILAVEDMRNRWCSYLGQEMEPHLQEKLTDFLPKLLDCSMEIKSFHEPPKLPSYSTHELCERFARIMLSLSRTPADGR
Method in brief: as §1

USP28 = biological target: T3, USP28 (UniProt Q96RU2)
T3 sequence (whole entry): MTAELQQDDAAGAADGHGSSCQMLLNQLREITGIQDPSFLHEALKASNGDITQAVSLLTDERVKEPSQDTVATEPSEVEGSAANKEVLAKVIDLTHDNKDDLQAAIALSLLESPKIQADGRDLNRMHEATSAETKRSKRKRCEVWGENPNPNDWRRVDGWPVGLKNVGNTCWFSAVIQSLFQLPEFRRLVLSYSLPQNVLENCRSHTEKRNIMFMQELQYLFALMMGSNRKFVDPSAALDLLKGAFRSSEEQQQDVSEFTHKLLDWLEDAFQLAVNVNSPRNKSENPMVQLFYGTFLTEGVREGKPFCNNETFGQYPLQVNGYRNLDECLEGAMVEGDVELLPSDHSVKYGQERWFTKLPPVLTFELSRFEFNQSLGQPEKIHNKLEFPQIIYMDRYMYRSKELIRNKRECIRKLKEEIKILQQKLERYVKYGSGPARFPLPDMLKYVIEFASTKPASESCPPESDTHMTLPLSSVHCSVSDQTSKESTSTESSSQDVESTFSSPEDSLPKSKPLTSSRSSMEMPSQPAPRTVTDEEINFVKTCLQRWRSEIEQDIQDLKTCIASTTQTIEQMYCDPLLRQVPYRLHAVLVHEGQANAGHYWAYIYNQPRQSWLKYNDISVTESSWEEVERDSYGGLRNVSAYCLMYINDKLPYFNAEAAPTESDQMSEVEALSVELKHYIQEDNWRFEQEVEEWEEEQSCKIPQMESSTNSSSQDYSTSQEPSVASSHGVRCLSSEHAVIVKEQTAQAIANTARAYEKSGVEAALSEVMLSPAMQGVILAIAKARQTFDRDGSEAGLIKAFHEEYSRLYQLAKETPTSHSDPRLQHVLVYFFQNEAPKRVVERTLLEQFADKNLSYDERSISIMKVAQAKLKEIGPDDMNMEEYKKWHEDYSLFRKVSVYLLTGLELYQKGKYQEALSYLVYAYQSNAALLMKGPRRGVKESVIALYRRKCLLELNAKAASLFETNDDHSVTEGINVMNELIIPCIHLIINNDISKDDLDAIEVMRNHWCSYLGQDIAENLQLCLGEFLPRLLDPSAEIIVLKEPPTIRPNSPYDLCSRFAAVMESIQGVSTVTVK
Method in brief: as §1

Measured: log2 ratio of Biotin-Ahx-Ub-VS probe labelling

Sequence of USP16 (Q9Y5T5 whole entry, looked up, the tested form may be a part): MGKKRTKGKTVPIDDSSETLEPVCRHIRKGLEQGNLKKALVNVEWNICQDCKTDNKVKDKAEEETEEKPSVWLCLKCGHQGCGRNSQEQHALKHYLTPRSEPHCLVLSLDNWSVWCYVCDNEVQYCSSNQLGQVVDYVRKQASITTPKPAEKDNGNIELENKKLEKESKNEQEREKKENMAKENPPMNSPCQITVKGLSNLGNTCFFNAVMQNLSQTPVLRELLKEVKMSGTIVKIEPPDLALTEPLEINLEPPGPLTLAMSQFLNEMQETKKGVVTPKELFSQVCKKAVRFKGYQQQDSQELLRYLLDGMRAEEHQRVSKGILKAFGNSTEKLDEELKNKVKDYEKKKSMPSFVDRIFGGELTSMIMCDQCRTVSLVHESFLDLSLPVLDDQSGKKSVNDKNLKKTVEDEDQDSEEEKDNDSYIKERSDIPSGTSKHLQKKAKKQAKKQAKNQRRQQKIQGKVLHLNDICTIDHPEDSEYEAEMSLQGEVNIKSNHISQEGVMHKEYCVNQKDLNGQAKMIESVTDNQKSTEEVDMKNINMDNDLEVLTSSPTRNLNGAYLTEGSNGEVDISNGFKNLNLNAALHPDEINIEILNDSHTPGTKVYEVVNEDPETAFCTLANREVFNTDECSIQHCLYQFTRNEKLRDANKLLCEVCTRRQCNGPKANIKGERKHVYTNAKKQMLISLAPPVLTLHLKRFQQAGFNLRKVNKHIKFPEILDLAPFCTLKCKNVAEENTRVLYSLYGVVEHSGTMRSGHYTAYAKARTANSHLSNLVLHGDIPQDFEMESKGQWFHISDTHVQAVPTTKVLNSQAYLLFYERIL
Sequence of USP24 (Q9UPU5 whole entry): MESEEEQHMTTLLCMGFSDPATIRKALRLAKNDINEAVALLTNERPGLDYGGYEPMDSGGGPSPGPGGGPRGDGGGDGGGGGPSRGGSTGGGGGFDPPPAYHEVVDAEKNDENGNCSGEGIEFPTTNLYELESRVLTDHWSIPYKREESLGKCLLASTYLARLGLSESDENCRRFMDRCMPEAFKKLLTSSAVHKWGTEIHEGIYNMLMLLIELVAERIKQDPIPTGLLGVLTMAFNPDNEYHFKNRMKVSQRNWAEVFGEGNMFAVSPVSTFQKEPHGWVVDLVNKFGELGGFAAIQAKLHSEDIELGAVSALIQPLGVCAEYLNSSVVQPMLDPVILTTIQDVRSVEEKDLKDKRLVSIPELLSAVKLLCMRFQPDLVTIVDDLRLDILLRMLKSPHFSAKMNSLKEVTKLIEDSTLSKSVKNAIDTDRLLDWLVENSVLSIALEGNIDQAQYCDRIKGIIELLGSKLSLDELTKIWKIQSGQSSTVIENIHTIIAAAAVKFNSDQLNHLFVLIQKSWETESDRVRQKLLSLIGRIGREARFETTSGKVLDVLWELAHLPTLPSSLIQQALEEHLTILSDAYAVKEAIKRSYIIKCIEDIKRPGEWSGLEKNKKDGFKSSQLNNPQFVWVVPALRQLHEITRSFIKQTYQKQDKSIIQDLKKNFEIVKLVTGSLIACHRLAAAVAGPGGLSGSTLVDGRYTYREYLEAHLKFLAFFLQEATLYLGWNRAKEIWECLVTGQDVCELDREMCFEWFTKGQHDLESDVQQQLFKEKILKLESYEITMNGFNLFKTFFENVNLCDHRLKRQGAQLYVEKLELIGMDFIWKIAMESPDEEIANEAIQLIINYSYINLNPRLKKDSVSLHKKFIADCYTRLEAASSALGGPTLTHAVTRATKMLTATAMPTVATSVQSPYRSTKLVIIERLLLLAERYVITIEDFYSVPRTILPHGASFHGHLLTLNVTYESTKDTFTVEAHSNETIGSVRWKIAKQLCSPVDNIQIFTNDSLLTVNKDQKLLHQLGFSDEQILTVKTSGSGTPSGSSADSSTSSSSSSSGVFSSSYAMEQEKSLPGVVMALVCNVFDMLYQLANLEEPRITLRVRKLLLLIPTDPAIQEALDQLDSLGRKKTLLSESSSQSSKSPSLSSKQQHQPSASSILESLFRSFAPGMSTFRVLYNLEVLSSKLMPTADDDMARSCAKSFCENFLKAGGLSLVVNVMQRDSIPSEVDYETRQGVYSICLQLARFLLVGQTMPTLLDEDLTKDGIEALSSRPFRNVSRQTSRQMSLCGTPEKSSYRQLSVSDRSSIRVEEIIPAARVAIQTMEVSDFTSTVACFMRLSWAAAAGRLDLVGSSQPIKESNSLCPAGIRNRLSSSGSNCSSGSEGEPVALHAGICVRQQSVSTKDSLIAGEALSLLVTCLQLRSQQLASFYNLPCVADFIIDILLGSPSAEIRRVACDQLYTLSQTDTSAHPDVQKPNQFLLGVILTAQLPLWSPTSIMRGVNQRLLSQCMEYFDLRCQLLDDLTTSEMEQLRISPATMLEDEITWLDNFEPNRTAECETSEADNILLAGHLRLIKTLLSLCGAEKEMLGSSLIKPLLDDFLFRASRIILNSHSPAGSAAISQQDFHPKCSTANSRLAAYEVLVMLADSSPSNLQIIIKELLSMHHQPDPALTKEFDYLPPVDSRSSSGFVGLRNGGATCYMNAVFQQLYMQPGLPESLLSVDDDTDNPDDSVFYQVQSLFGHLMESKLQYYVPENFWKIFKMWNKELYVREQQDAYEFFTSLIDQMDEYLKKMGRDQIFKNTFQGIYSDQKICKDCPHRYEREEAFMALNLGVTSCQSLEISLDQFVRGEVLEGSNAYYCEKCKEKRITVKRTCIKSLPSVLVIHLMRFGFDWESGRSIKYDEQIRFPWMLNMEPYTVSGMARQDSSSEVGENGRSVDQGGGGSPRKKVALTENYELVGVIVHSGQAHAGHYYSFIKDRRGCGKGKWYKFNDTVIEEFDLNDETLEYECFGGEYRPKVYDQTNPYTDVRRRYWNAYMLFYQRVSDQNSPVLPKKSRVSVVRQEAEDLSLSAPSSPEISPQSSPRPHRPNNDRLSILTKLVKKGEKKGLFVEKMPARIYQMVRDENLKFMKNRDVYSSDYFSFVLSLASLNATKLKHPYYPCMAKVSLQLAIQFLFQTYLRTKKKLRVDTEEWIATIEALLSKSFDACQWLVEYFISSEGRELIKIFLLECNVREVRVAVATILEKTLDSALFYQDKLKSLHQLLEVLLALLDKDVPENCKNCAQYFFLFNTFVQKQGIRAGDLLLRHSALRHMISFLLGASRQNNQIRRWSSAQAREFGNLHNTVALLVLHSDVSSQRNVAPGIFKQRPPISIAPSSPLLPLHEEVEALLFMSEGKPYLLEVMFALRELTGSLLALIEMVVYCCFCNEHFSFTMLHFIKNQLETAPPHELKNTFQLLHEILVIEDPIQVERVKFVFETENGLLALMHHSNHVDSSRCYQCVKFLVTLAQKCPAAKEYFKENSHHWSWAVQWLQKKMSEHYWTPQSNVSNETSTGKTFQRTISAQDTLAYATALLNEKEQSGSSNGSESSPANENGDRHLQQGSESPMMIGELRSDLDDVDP

O=C(CCl)Nc1cccc2ncccc12
inactive: USP16 0.52 | USP19 -0.114 | USP24 -0.136 | USP25 -0.527 | USP28 -0.917

From the supplement of paper PMC11732987, “Enantioselective OTUD7B fragment discovery through chemoproteomics screening and high-throughput optimisation” (Communications Chemistry, 2025)
